Unmarked numbers belong to inactive results. Active and inactive are the calls of the source.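 How the source made its calls: active means inhibition above the hit cutoff set in the earlier primary screen (cut at about 27% in these data); inactive means the rest.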
What follows are compounds tested against Protein phosphatase methylesterase 1 (Homo sapiens) (UniProt Q9Y570) (assay: PME-1 inhibitor activity retest, confirmation, biochemical, fluorescence polarization, FP-Rh probe, triplicate (AID 2171;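 further: 0% = enzyme with DMSO and 100% = wells lacking PME-1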)). Settings: recombinant PME-1, FP-Rh probe fluorescence polarization; at 5.9 µM; active compounds read high.
Chain of Protein phosphatase methylesterase 1 (Homo sapiens) (Q9Y570 whole entry, looked up): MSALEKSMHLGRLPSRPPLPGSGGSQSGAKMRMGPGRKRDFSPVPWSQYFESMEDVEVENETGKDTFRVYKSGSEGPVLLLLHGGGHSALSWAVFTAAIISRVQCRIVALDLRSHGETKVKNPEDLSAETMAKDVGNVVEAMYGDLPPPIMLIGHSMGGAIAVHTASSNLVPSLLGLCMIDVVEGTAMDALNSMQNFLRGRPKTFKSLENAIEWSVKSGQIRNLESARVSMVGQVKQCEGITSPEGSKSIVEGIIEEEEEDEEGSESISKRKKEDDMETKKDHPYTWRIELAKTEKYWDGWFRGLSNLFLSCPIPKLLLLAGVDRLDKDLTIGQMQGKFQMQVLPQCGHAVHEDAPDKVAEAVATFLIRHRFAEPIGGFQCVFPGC

SMILES	inhibition
O=C1C2=C(Nc3ccccc3SC2c2ccco2)c2ccccc21 (stereo not given)	5.92%
CCOC(=O)c1c(C)[nH]c(C2=NNC(=Nc3ccc(OCC)cc3)SC2)c1C	18.9%
O=C(CNc1ccccc1)N/N=C/c1c(O)ccc2ccccc12	17.1%
O=C(CNc1ccc2ccccc2c1)N/N=C/c1ccc(OC(=O)/C=C/c2ccco2)cc1	11.7%
CCCn1nc([N+](=O)[O-])c(C(C#N)c2nc3ccccc3o2)c(Cl)c1=O (stereo not given)	36.5% (active)
COc1ccc(Nc2ncnc3sc(-c4ccccc4)cc23)cc1OC	6.82%
CC(C)NC(=S)N=Nc1c(O)[nH]c2ccc(C(C)C)cc12	34.8% (active)
CCOc1ccc(NC(=O)Nc2ccc3c(c2)N(C)C(=O)CS3)cc1	14.8%
CCc1cccc2cc3c(N)c(C(=O)Nc4ccc(S(=O)(=O)N5CCCC5)cc4)sc3nc12	-1.66%
Cc1ccc(NS(=O)(=O)c2cccc(C(=O)N3CCN(c4ncccn4)CC3)c2)cc1	9.07%
COc1ccc(OCCn2cc(/C=N/NC(=O)c3ccncc3)c3ccccc32)cc1	-21.9%
CC1CCCCN1S(=O)(=O)c1ccc(C(=O)Nc2ccccc2-c2nc3ccccc3[nH]2)cc1 (stereo not given)	8.87%
CC1=NN(c2ccccc2)C(=O)/C1=C/c1c(O)n(-c2ccc(F)c(Cl)c2)[nH]c1=O	49% (active)
O=C(c1ccc2c(c1)OCO2)N1CCCC(c2ccccc2)C1 (stereo not given)	22%
Cc1cccc2cc(C#N)c(SCC#N)nc12	3.95%

— PubChem BioAssay
